Four molecules from ChEMBL document CHEMBL3433997, “St. Jude Leishmania screening dataset” (2016) can be followed below.

Common to all, as to format: functional
Assay [1] addresses Solute carrier family 2, facilitated glucose transporter member 1 (Homo sapiens) (UniProt P11166). Kind of assay: ST_JUDE_LEISH: Cytotoxicity at 2uM final concentration against transgenic Leishmania Mexicana promastigotes LmGLUT1 that are glucose transport deficient and complemented with the human glucose transporter GLUT1. Activity is measured by DNA content using SYBR green in vitro.

For assay [2], the target named is Hexose transporter 1 (Plasmodium falciparum) (UniProt O97467). Kind of assay: ST_JUDE_LEISH: Cytotoxicity at 2uM final concentration against transgenic Leishmania Mexicana promastigotes LmPfHT that are glucose transport deficient and complemented with the Plasmodium falciparum hexose transporter. Activity is measured by DNA content using SYBR green in vitro.
Assay [3] concerns the target Glucose transporter (Leishmania mexicana) (UniProt O61059). In words: ST_JUDE_LEISH: Cytotoxicity at 2uM final concentration against transgenic Leishmania Mexicana promastigotes LmGT2 that are glucose transport deficient and complemented with the L. Mexicana glucose transporter 2. Activity is measured by DNA content using SYBR green in vitro.

Sequence of Solute carrier family 2, facilitated glucose transporter member 1 (Homo sapiens) (P11166 whole entry): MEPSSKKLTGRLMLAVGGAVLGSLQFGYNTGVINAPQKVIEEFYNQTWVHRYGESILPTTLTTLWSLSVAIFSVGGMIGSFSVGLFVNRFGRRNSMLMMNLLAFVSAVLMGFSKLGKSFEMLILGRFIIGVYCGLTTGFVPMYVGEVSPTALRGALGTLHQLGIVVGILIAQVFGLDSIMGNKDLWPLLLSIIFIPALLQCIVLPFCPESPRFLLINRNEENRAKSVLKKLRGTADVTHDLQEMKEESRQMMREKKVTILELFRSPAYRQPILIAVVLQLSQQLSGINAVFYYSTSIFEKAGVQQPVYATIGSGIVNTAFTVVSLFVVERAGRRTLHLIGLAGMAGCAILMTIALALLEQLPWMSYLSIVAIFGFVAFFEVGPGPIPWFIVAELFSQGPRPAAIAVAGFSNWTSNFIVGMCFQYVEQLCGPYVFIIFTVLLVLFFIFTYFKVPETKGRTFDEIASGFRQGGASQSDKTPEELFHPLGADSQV

What is called inhibition is the drop in the measured response relative to a control, in per cent. `CC(=O)N(C)c1cccc(C(=O)Nc2ccc(-c3cccc(-c4nc5cccc(C)c5[nH]4)c3)cc2)c1`: the inhibition was 2.19% in assay [1], 1.06% in assay [2] and -8.47% in assay [3].
Taken in the same sequence, the figures for `Cc1nc(N)nc(N)c1OCCCOc1ccccc1Br` were 46.9%, 61.8% and 43.6%.
As to `O=C(Nc1cccc(C(F)(F)F)c1)NC1CCN(c2ccnc3cc(Cl)ccc23)CC1`, the figures for the inhibition in assay [1], in assay [2] and in assay [3] were 1.6%, 1.64% and -1.47%, respectively.
For the molecule `C=CCc1cccc(OC)c1OCCCON1C(=N)N=C(N)NC1(C)C`, the results for the inhibition in assay [1], in assay [2] and in assay [3] were -0.04%, 0.37% and 0.43%, respectively.
